Screens: PubChem, National Center for Advancing Translational Sciences (NCATS)
A549 tox – A549 cytotoxicity, counter-screen for Nrf2 inhibitors. Potency, µM (highest dose often 46 µM), without a hit: at the top dose activity change, negative = cytotoxicity, most hits filed as inhibitors. A549 ARE-Fluc cells, CellTiter-Fluor viability, 18-24 h. 390,000 tested, 0.16% active; further: on the % scale 0 is the no-effect control and ±100 the full control effect
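A549 ARE-Fluc cells in 5% FBS OPTI-MEM, 5000 cells/well, rested 2 h then exposed to compounds in concentration-response for 18-24 h at 37 °C. Viability by CellTiter-Fluor fluorescence (Ex 405/Em 525) after 30 min; luciferase luminescence (BugLite, 15 min, RT) read afterwards.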
Nrf2 ARE act – activators of Nrf2 (ARE) signaling; AREc32 ARE-luciferase reporter (MCF7-derived line), luminescence, 24 h; Potency, µM (titrated, usually from 46.1 µM), for inactives: top-dose activation, actives largely listed as activators; 410,000 tested, 0.31% active; AID 624171; further: % of control where 0% means no effect; nearly all actives have a fitted effect of over 65% in size
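AREc32_Fluc, 1000 cells/well, OPTI-MEM + 5% FBS, o/n 37 deg C 5% CO2; 23 nL cpd by pin tool, 24 hr; Steady-Glo 30 min RT, luminescence.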
Nrf2 inh – Nrf2 pathway inhibition | 360,000 tested, 2.1% active | A549 ARE-Fluc reporter, luciferase luminescence, 18-24 h | Potency, µM (doses to about 46 µM), for inactives: at the top dose activity change, negative = inhibition, usual class: inhibitors; further: on the % scale 0 is the no-effect control and ±100 the full control effect; nearly all actives have a fitted effect of over 60% in size
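Reporter: ARE-Fluc in A549. Exposure: 18-24 h, 37 °C, 5% CO2, 5% FBS OPTI-MEM. Readouts: fluorescent cytotoxicity (CellTiter-Fluor), then luminescent Nrf2 signal after BugLite.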
Pin1 inhibitor – inhibitors of human Pin1; Q13526; Pin1 FP peptide displacement, HiFluor488, 10 min; Potency, µM (titrated, usually from 115 µM), inactives show at the highest dose activity, negative = inhibition, actives largely listed as inhibitors; 390,000 tested, 0.009% active; AID 504891; active means well fitted inhibition curve with a large enough effect in the polarisation, with a control signal flat, not every such curve was filed as active; inconclusive means small, poorly fitted or top-dose-only effect, or effect the other way, or a change in a side signal; inactive means no such curve, though single readings can be large or run the other way; the % refers to the polarisation; further: on the % scale 0 is the no-effect control and ±100 the full control effect
Target sequence (Q13526 whole entry, looked up): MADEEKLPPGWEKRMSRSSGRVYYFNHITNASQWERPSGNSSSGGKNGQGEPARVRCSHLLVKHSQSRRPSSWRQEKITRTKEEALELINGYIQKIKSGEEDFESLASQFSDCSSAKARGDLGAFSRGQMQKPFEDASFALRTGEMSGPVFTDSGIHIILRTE
* marks the source's active call; other numbers are inactive results; ? = inconclusive; / = no result given; [ ] = remark or other dose. Compounds with a hit are over-represented: about 2.2% of the library has one in this group of screens. Unless noted, the call rests on the fitted dose curve; in most records, active means well fitted curve in the direction sought with a large enough effect; inconclusive means small, poorly fitted or top-dose-only effect, or another doubt; inactive means no such curve, though single readings can be large; an effect the other way counts as inactive or inconclusive. Potency means the concentration at half of the fitted maximal effect.

SMILES | A549 tox | Nrf2 ARE act | Nrf2 inh | Pin1 inhibitor
CC1CCCCC1NC(=S)NC(=O)c1sc2ccccc2c1Cl (stereo not given) | -6% | 0% | -11% | -4%
O=C1C(=C(O)c2ccccc2)C(=O)c2ccccc21 | -20% | 5% | -5% | -4%
O=C(CSc1nnc(-c2c[nH]c3ccccc23)o1)N1CCCCC1 | 3% | 8% | ? | 0%
CC(=O)Nc1ccc(NC(=O)C2CCC(N3C(=O)C4C5C=CC(C6CC56)C4C3=O)CC2)cc1 (stereo not given) | -17% | 0% | 26µM* | 2%
CCN(C1CCCCC1)S(=O)(=O)c1ccc(S(=O)(=O)NCCc2ccncc2)cc1 | -6% | -1% | -16% | -1%
COc1ccc(/C=C2\CCc3ccccc3C2=O)cc1Cn1cccn1 | -17% | 17% | 2.3µM* | ?
CCOc1ccc(C(=O)Nc2ccc3oc(-c4ccc5ccccc5c4)nc3c2)cc1 | 0% | 0% | 14% | 1%
CC1Cc2cc(S(=O)(=O)N3CCC(C(=O)Nc4ccccn4)CC3)ccc2N1C(=O)C1CCC1 (stereo not given) | -12% | 3% | 15µM* | 3%
COc1ccc(Cn2c(SCc3ccc(C(=O)NC4CCCC4)cc3)nc3ccncc32)cc1 | -14% | 0% | 16µM* | 11%
C=C(c1ccccc1Cl)[n+]1ccccc1 | ? | 0% | 7.3µM* | 1%
Cc1ccc(NC(=O)c2cc(S(=O)(=O)NCCC3=CCCCC3)ccc2F)cc1 | ? | 4% | 15µM* | ?
CCO/C=N/Nc1nc(C(F)(F)F)nc2c1cnn2Cc1ccccc1 | -19% | 0% | 23µM* | -3%
CN(Cc1cccs1)c1ncnc2ccc(-c3ccc4cnn(C)c4c3)cc12 | ? | / | -13% | 7%
COc1ccc(OC)c(CCNC(=O)C(=O)Nc2ccc3nc4n(c(=O)c3c2)CCCCC4)c1 | -3% | -1% | 21µM* | 10%
CCCCNC(=O)C1CCC(CNc2nc(=S)[nH]c3ccccc23)CC1 (stereo not given) | 6% | -1% | -12% | 3%
Cc1cc(Br)cn2c(Cc3ccccc3)c(-c3ccco3)nc12 | / | 10µM* | / | /
O=C(Nc1ccccc1)c1cccc(S(=O)(=O)Nc2ccccn2)c1 | 3% | 0% | -8% | 1%
O=C(CCNS(=O)(=O)c1ccc2c(c1)CCN2C(=O)C1CC1)N1CCN(c2ccc(F)cc2)CC1 | 9% | 1% | / | 14%
Cc1ccc(C(C(=O)Nc2ccc3c(c2)OCO3)N(C)C(=O)Cc2c[nH]c3ccccc23)cc1 (stereo not given) | ? | 0% | 23µM* | -2%
S=c1[nH]nc(Cc2cccs2)n1-c1ccccc1Cl | 6% | -1% | 16µM* | 0%
CC(=O)c1ccc(Nc2ccc([N+](=O)[O-])c3nonc23)cc1 | ? | 11µM* | -1% | 41%
CCNS(=O)(=O)c1ccc(CCC(=O)N2CCN(c3ccccc3)CC2)cc1 | -8% | 3% | ? | -5%
CC1(C)OC(=O)C2(Cc3cc(C(F)(F)F)ccc3N3CCCCC32)C(=O)O1 (stereo not given) | -16% | / | -6% | 3%
CCc1nnc(NC(=O)[C@@H]2CCCN2C(=O)c2cccs2)s1 | 3% | / | 7% | -1%
COc1ccc(CCn2cnc3c([nH]c4ccccc43)c2=O)cc1 | 4% | 0% | 17% | 13%
SMILES | A549 tox | Nrf2 ARE act | Nrf2 inh | Pin1 inhibitor
CCc1cccc(CC)c1NC(=O)CCS(=O)(=O)c1ccc2c(c1)CCN2C(C)=O | 1% | 3% | 12% | -9%
CCC(=O)N1CCc2cc(Br)cc(S(=O)(=O)CCC(=O)NCc3ccc(F)cc3)c21 | 1% | 0% | 6%[9.27 µM] | 3%
COCCN(CCOC)C(=O)c1ccc(CSc2nc3ccccc3s2)cc1 | -17% | 6% | 13µM* | 0%
O=S1(=O)N=C(OCc2ccccc2)c2ccccc21 | 9% | / | ? | -1%
CC1(C)CC(=O)c2cc(C(=O)Nc3ccc(Cl)cc3)c(=O)[nH]c2C1 | 1% | 5% | ? | -2%
COc1cccc(C(=O)Nc2nc(-c3ccc(S(=O)(=O)N4CCOCC4)cc3)cs2)c1 | -18% | 0% | 13µM* | 12%
O=C(c1cccc(Cl)c1)N1CCC(c2nc3c(nnn3Cc3ccc(F)cc3F)c(=O)[nH]2)CC1 | -7% | 3% | -21% | -10%
CCN(CC)C(=O)CSc1nnc2nnc3cc(OC)ccc3n12 | ? | 4% | 18µM* | ?
CN(C)CC(CCC(CN(C)C)C(=O)c1ccccc1)C(=O)c1ccccc1 (stereo not given) | ? | ? | 18µM* | 7%
COc1ccc(NS(=O)(=O)c2cccc(NC(=O)CCC(=O)c3ccc(Cl)cc3)c2)cc1 | -28% | 9% | 21µM* | 7%
COc1cccc(CN2C(=O)C(C)N(C(=O)c3c(F)cccc3F)c3ccccc32)c1 (stereo not given) | -7% | 0% | 21µM* | 17%
CCOc1ccc(NC(=O)c2c(C)nn(-c3ccc(F)cc3)c2-n2cccc2)cc1 | 9% | -2% | -7% | -7%
Cc1ccc[n+](CC(=O)Nc2cc(C(F)(F)F)ccc2Cl)c1 | 1% | -1% | 11% | -4%
CCOC(=O)N1CCC(Nc2ncnc3c2cnn3-c2ccccc2)CC1 | -11% | 3% | 16µM* | ?
COc1ccc(C2=Nn3c(nnc3-c3ccc(OC)cc3OC)SC2)c(OC)c1 | -10% | / | 8% | -4%
CCCN(C(=O)CCc1nc(-c2ccc(OC)cc2)no1)c1ccccc1F | -1% | 0% | ? | 7%
CC(=O)c1ccc(N2CCN(C(=O)C3CCCN(S(=O)(=O)c4ccc(Br)s4)C3)CC2)cc1 (stereo not given) | -8% | 3% | 16µM* | 38%
CCC(=O)Nc1ccc(N2CCN(C(=O)c3ccccc3C)CC2)cc1 | -17% | -1% | -4% | -7%
COc1cc(NC(=O)N2CCN(c3cc(-c4noc(C)n4)ccc3C)CC2)cc(OC)c1OC | 13% | 0% | / | -5%
O=C(NCCc1nc2ccccc2n1Cc1ccccc1F)c1ccc(F)cc1 | ? | 4% | 23µM* | 25%
O=S(=O)(c1ccc(Br)cc1)c1nnn2c1nc(Nc1cccc(C(F)(F)F)c1)c1sccc12 | 12% | -1% | 26% | 2%
Cc1ccc(NC(=O)COc2cccc(-n3cnnn3)c2)cc1S(=O)(=O)N1CCOCC1 | 0% | 1% | 23µM* | 13%
CCOc1cccc(C(=O)Nc2ccc3oc(Cc4ccc(Cl)cc4)nc3c2)c1 | ? | 0% | 21µM* | 6%
CCC(C(=O)Nc1cc(-c2nc3cccnc3s2)ccc1C)c1ccccc1 (stereo not given) | -12% | 8% | ? | -2%
Cc1ccc(CNc2ncnc3ccc(-c4ccc5c(c4)OCO5)cc23)o1 | -4% | / | 0% | 24%
O=[N+]([O-])c1c(Nc2ccccn2)cc(Cl)c2nonc12 | 18µM* | -3% | ? | ?
O=C(Nc1ccc2oc(-c3ccccc3F)nc2c1)c1ccc2c(c1)OCCO2 | ? | 0% | 13µM* | 36%
COc1ccc(-c2cc3ccccc3oc2=O)cc1NC(=O)c1ccc([N+](=O)[O-])o1 | -14% | 6.3µM* | ? | 3%
COc1ccc(-c2ccc(F)cc2)cc1C1C2C=CCC(C)C2C(=O)N1Cc1ccccc1 (stereo not given) | 0% | / | ? | 2%
